{"source": "paper PMC5540273", "about": "(PLoS ONE, 2017);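 note: KINOMEscan kinase panel screen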"}
{"tested_on": "T1, JNK1", "T1 construct": "gene MAPK8", "conditions": "concentration: 1 μM, replicates: in singlicate; n = 1", "units": {"%Inh": "%"}}
{"smiles": "COc1cc2ncn(-c3cc(OCc4ccncc4)c(C(N)=O)s3)c2cc1OC", "note": "[GSK336313]", "%Inh": 0}
{"smiles": "OCCCNc1nccc(-c2c(-c3cccc(C(F)(F)F)c3)nn3cc(C(F)(F)F)ccc23)n1", "note": "[GW630813]", "%Inh": 0}
{"smiles": "Cc1ccc(Oc2ccc(Nc3ncnc4cc[nH]c34)cc2C)cn1", "%Inh": 43}
{"smiles": "COc1cc(Nc2nccc(N3CCC(NC(=O)C(C)c4ccc(Cl)cc4)C3)n2)cc(OC)c1OC", "note": "(stereo not drawn) [GSK1379757]", "%Inh": 3}
{"smiles": "Nc1nc(N)c2nc(-c3ccccc3)[nH]c2n1", "note": "[SKF-12778]", "%Inh": 20}
{"smiles": "COc1cc(OC)cc(-c2cc3cnc(N)nc3nc2NC(=O)NC(C)(C)C)c1", "%Inh": 0}
{"smiles": "COc1cc2nccc(Nc3cccc(Oc4ccccc4)c3)c2cc1OC.Cl", "note": "[GW284543]", "%Inh": 1}
{"smiles": "CCn1c(-c2ccoc2)nc2cnccc21", "note": "[SB-733887]", "%Inh": 9}
{"smiles": "CCn1c(-c2nonc2N)nc2ccccc21", "note": "[SB-693162/GW549034]", "%Inh": 78}
{"smiles": "COC(=O)c1c(-c2ccccc2)c2cc(C)ccc2c(=O)n1Cc1ccccc1", "%Inh": 44}
{"smiles": "CCCNC(=O)Nc1ccc(Oc2ncnc3ccn(C)c23)cc1", "%Inh": 0}
{"smiles": "COc1ccc(-c2coc3ccc(-c4nnc(SCc5cccc(C#N)c5)o4)cc23)cc1", "%Inh": 22}
{"smiles": "CCC(=O)c1c(-c2ccccc2)c2cc(Cl)ccc2c(=O)n1Cc1cc(S(C)(=O)=O)n(CC(F)F)n1", "%Inh": 99.1}
{"smiles": "CN1C(=O)C(Nc2ccccc2)=C(c2ccccc2)C1=O", "note": "[SB-300079]", "%Inh": 14}
{"smiles": "Cc1ccccc1COc1cc(-n2cnc3cc(Cl)ccc32)sc1C(N)=O", "note": "[GW813349]", "%Inh": 24}
{"smiles": "COc1cc2ncn(-c3cc(OCCCc4ccccc4)c(C(N)=O)s3)c2cc1OC", "note": "[GSK205189]", "%Inh": 15}
{"smiles": "COc1cc2ncn(-c3cc(OCc4ccncc4Br)c(C(N)=O)s3)c2cc1OC", "note": "[GW854278]", "%Inh": 0}
{"smiles": "O=C1NC(=O)C(c2ccccc2)=C1Nc1cccc(O)c1", "note": "[SB-390534]", "%Inh": 22}
{"smiles": "Cc1cccc(-c2nc(Nc3ccc4c(cnn4C)c3)c3ccccc3n2)n1", "note": "[GW876731]", "%Inh": 1}
{"smiles": "COc1ccc(CNC(=O)NC2CCN(c3ccnc(Nc4ccc(F)cc4)n3)C2)cc1", "note": "(stereo not drawn) [GSK1379706]", "%Inh": 19}
{"smiles": "O=C(NCCNc1ccnc(Nc2ccc(F)cc2)n1)Nc1ccc2c(c1)OCO2", "note": "[GSK1379882]", "%Inh": 22}
{"smiles": "CCS(=O)(=O)c1ccc(OC)c(Nc2ncc(-c3ccc(F)cc3)o2)c1.Cl", "note": "[GW591947]", "%Inh": 2}
{"smiles": "COC(=O)c1c(-c2ccccc2)c2cc(Br)ccc2c(=O)n1Cc1ccc(NC(=O)CCC(=O)O)cc1", "%Inh": 99}
{"smiles": "O=C(Nc1n[nH]c2cc(-c3ccccc3F)ccc12)C1CC1", "note": "[SB-733371]", "%Inh": 33}
{"smiles": "Cc1nn2c(=O)cc(N3CCOCC3)nc2n1Cc1cccc(Cl)c1Cl", "note": "[GSK2342769]", "%Inh": 10}
{"smiles": "O=c1cc(N2CCOCC2)nc2n(Cc3ccc(F)c(Cl)c3)ccn12", "note": "[GSK2297099]", "%Inh": 21}
{"smiles": "Cc1nnc(-c2ccc(C)c(-c3ccc(C(=O)O)cc3)c2)o1", "note": "[GW608005]", "%Inh": 1}
{"smiles": "Cc1c(Cn2c(C)nn3c(=O)cc(N4CCO[C@H](C)C4)nc23)cccc1C(F)(F)F", "note": "[GSK2373690]", "%Inh": 18}
{"smiles": "Nc1ncnc2c1ncn2-c1cccc(F)c1", "note": "[SKF-97560]", "%Inh": 38}
{"smiles": "Nc1ncnc2c1ncn2-c1ccc(Cl)cc1", "note": "[AH2635]", "%Inh": 0}
{"smiles": "CC(C)(C)c1ccc(C(=O)Nc2cn3cc(-c4ccccc4)ccc3n2)cc1", "%Inh": 13}
{"smiles": "Nc1nc(-c2ccccc2F)c(-c2ccnc3ccccc23)s1", "note": "[GW560459]", "%Inh": 56}
{"smiles": "CCC(=O)c1c(-c2ccccc2)c2cc(Cl)ccc2c(=O)n1Cc1cc(C(=O)NC2CC2)n(C)n1", "%Inh": 99.7}
{"smiles": "CCS(=O)c1ccc(-c2coc3ccc(-c4nnc(C)o4)cc23)cc1", "note": "(stereo not drawn)", "%Inh": 22}
{"smiles": "COc1ccc(-c2cc3c(C)nc(N)nc3n([C@H]3CC[C@H](OCCO)CC3)c2=O)cn1", "%Inh": 0}
{"smiles": "O=C(Nc1ccc2c(c1)OCO2)NC1CCN(c2ccnc(NCc3ccc(F)cc3)n2)CC1", "note": "[GSK1379859]", "%Inh": 0}
